From PubChem BioAssay AID743172 (National Center for Advancing Translational Sciences (NCATS), 2013) come the findings set out here.

Where “and” joins values, the source holds several entries; their conditions need not be identical. Identical values can stand only once. Inconclusive results are not listed. Calls of active or inactive are those of the source. Calls come from the whole dose curve; as a rule, active = well fitted activation curve with a large enough effect; inconclusive = small, poorly fitted or top-dose-only effect; inactive = no such curve, though single readings can be large or run the other way.

A short description of this assay: Extended Characterization of HPGD Inhibitors: PGE2 Assay in LNCaP Cells. The settings on record: PGE2 HTRF level, 16 h; series mostly up to 100 µM. The text has this: The central role of HPGD is to inactivate prostaglandins such as prostaglandin E2 (PGE2) or prostaglandin D2 (PGD2). These prostaglandins are involved in a number of processes, including inflammation, differentiation, and cellular signaling, which makes HPGD an important target for pharmacological intervention. A number of prostaglandins of particular biological interest have been identified as substrates of HPGD. […] Over-production of PGE2 has been reported to promote tumor-associated neovascularization, cell proliferation, and tumor growth. […] In this orthogonal assay, we set out to measure if compounds were able to increase PGE2 production NIH Chemical Genomics Center [NCGC] NIH Molecular Libraries Probe Centers Network [MLPCN] MLPCN Grant: MH084681 Assay Submitter (PI): Structural Genomics Consortium
A549 cells, LNCaP cells or media were dispensed in 384-well plates (ProxiPlate-384 Plus, PerkinElmer, Shelton, CT) at 5,000 cells/9.9 uL/well using a CappAero384 multichannel pipette (Odense, Denmark). Separately on the plate, 10 uL of PGE2 calibration standards at a starting assay concentration of 5,000 pg/mL (1:2 dilution, 12-points, n = 1, prepared in media, Cisbio, Bedford, MA) were dispensed. Compounds (100 nL, final concentration range from 41.9 nM to 100 uM) were transferred using an ATS Acoustic Liquid Dispenser (EDC Biosystems, Fremont, CA). After being mixed using an automated liquid handler (CyBio, Jena, Germany), samples were incubated (37 deg C, 5% CO2, under a humidified atmosphere) for 16 hours. PGE2 labeled conjugates were added to each well, first 5 uL of PGE2-d2, followed by 5 uL of anti-PGE2-cryptate, centrifuged (1,500 rpm, 15 sec) and incubated (RT, protected from light) for 5 hours. Time-resolved fluorescence intensity (320 nm excitation, 615 and 665 nm emission) was measured using an Envision plate reader (PerkinElmer). Data was expressed as the ratio of 665 nm/615 nm emissions. Concentration (pg/mL) of samples were calculated from a 4-parameter logistic calibration curves of the PGE2 standards.
As to `O=C(c1ccc2c(c1)ncn2-c1cccc(Cl)c1)N1CCCCC1`, the Potency was 0.222 µM (active).
The same measure for `Cc1cccc(-n2cnc3cc(C(=O)N4CCC(C#N)CC4)ccc32)c1`: “inactive”; for `COc1ccc(CSc2nc3ncc(Br)cc3[nH]2)cc1F`: 22.2 µM (active); for `Brc1cnc2nc(SCc3ccncc3)[nH]c2c1`: 4.43 µM (active).
The same measure for `Cc1ccc(-n2cnc3cc(C(=O)N4CCCCC4)ccc32)cc1`: 0.443 µM (active).
`Brc1cnc2nc(SCc3ccccn3)[nH]c2c1`: the Potency is 11.1 µM (active).
Take `Clc1ccc(CSc2nc3ncc(Br)cc3[nH]2)cc1`: the Potency is 14 µM (active).
Consider `O=C(c1ccc2c(c1)ncn2-c1ccccc1)N1CCCCC1`, for which the Potency is 0.28 µM (active).
For `Cc1cccc(-n2cnc3cc(C(=O)N4CCC(c5ccccc5)CC4)ccc32)c1` the value was “inactive”; for `CC(C)(C)c1ccc(CSc2nc3ncc(Br)cc3[nH]2)cc1`, 35.2 µM (active); for `Cc1cccc(-n2cnc3cc(C(=O)N4CCCCC4)ccc32)c1`, 702 nM (active) and 884 nM (active).
In the case of `N#Cc1ccccc1CNc1nc2ncc(Br)cc2[nH]1`, the Potency result was “inactive”.
On to `Clc1ccccc1CSc1nc2ncc(Br)cc2[nH]1`, for which the Potency is 44.3 µM (active).
As for `c1ccc(-n2cc(-c3nnc4n3CCCCC4)cn2)cc1`, the Potency result was “inactive”.
Consider `O=[N+]([O-])c1ccc(CSc2nc3ncc(Br)cc3[nH]2)cc1`, for which the Potency was 2.22 µM (active).
In the case of `Brc1cnc2nc(SCc3cccnc3)[nH]c2c1`, the Potency is 7.03 µM (active).
On to `Cc1cc(-c2nnc3n2CCCCC3)c(C)n1-c1cccc2ccccc12`, for which the Potency was 884 nM (active) and 1.76 µM (active).
For `FC(F)(F)c1cccc(CSc2nc3ncc(Br)cc3[nH]2)c1`, the Potency is 35.2 µM (active).
As to `Cc1cccc(-n2cnc3cc(C(=O)N4CCCC4)ccc32)c1`, the Potency is 55.8 µM (active).
`CC(C)c1cccc(-n2cnc3cc(C(=O)N4CCCCC4)ccc32)c1`: the Potency was 2.8 µM (active).
Consider `Cc1cccc(-n2cnc3cc(C(=O)N4CCC(Cc5ccccc5)CC4)ccc32)c1`, for which the Potency entry was “inactive”.
The same measure for `Brc1cnc2nc(SCc3ccccc3)[nH]c2c1`: 44.3 µM (active); for `O=C(c1ccc2c(c1)ncn2-c1ccc(Cl)cc1)N1CCCCC1`: 0.884 µM (active); for `Cc1ccccc1CSc1nc2ncc(Br)cc2[nH]1`: 22.2 µM (active).
For `Clc1cccc(CSc2nc3ncc(Br)cc3[nH]2)c1`, the Potency is 44.3 µM (active).
For `FC(F)(F)c1ccc(CSc2nc3ncc(Br)cc3[nH]2)cc1`, the Potency was 44.3 µM (active).
On to `Cc1cc(-c2nnc3n2CCCCC3)c(C)n1-c1ccc(Br)cc1`, for which the Potency was 2.8 µM (active).
The same measure for `O=[N+]([O-])c1ccccc1CSc1nc2ncc(Br)cc2[nH]1`: 0.352 µM (active); for `Cc1cccc(-n2cnc3cc(C(=O)NC(C)(C)C)ccc32)c1`: “inactive”; for `N#Cc1ccccc1CSc1nc2ncc(Br)cc2[nH]1`: 35.2 µM (active).
Turning to `FC(F)(F)c1ccc(-c2nc(-c3nnc4n3CCCCC4)c(C(F)(F)F)o2)cc1`, the Potency result was “inactive”.
Take `Cc1ccc(-n2c(C)cc(-c3nnc4n3CCCCC4)c2C)cc1`: the Potency is 0.702 µM (active).
Take `CCCCn1cnc2cc(C(=O)N3CCCCC3)ccc21`: the Potency was 4.43 µM (active).
Regarding `CC(C)(C)c1ccc(-n2cnc3cc(C(=O)N4CCCCC4)ccc32)cc1`, the Potency was 4.43 µM (active).
In the case of `Cc1cc(-c2nnc3n2CCCC3)c(C)n1-c1ccccc1`, the Potency is 7.03 µM (active).
On to `N#Cc1cccc(CSc2nc3ncc(Br)cc3[nH]2)c1`, for which the Potency is 35.2 µM (active).
The same measure for `Cc1cccc(-n2cnc3cc(C(=O)N4CCCC(C(F)(F)F)C4)ccc32)c1` (stereo not given): 1.76 µM (active); for `O=[N+]([O-])c1cccc(CSc2nc3ncc(Br)cc3[nH]2)c1`: “inactive”; for `Clc1ccc(CSc2nc3ncc(Br)cc3[nH]2)cc1Cl`: 22.2 µM (active).
As to `COc1ccccc1-n1cnc2cc(C(=O)N3CCCCC3)ccc21`, the Potency was 1.76 µM (active).
